Source: PubChem BioAssay (Tox21)
Unmarked numbers belong to inactive results. Records with an inconclusive call do not appear. Where a call stands in place of a potency, no number is given. Activity calls are given as the source filed them. Unless noted, calls follow the shape of the dose curve; as a rule, active = well fitted curve in the direction sought with a large enough effect in the repeat runs; inconclusive = weak or mixed curves; inactive = no such curve, though single readings can be large; an effect the other way counts as inactive or inconclusive.

How the values were obtained:
[1] = qHTS assay to identify small molecule agonists of the hypoxia (HIF-1) signaling pathway - cell viability counter screen (AID 1224844; calls by dose curve; also: nearly all actives have a fitted effect of over 50% in size)
Method in brief: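 HRE-bla ME-180 cells, 2,000/well in 0.5% dialyzed FBS medium, treated 17 h at 37C with compounds. Viability read in the same wells as the bla reporter, by CellTiter-Glo luminescence after 30 min at room temperature.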

[2] = qHTS assay to identify small molecule agonists of H2AX (AID 1224845; active = well fitted activation curve with a large enough effect in the signal ratio in the repeat runs, not every such curve was filed as active; the % refers to the signal ratio)
Method in brief: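 Wild-type CHO-K1 cells, plated overnight, exposed 3hr at 37C to 15 concentrations (0.76% DMSO final). Lysed, then HTRF anti-pH2AX (S139) cryptate and anti-H2AX-d2 antibodies, 24 hr room temperature; 665/620 nm emission read.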

[3] = qHTS assay to identify small molecule agonists of H2AX - cell viability counter screen (AID 1224847; calls by dose curve; also: top concentration of the series differs between compounds; nearly all actives have a fitted effect of over 30% in size)
Method in brief: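 Cells plated first: CHO-K1, 1000 per well in 10% FBS medium, incubated overnight at 37C. Then 15-point compound titration added (final DMSO 0.76%) for 3 hr. Finally CellTiter-Glo added and luminescence read.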

[4] = qHTS RealTime-Glo MT Cell Viability Assay in HepG2 cells - 24 hour (AID 1224867); also: nearly all actives have a fitted effect of over 50% in size
Method in brief: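 Luminescence read-out: viable HepG2 cells reduce a prosubstrate to a NanoLuc substrate, giving a signal proportional to live cell number. Reads taken at 0, 8, 16, 24, 32 and 40 h of compound exposure at 37 C.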

[5] = qHTS RealTime-Glo MT Cell Viability Assay in HEK293 cells - 32 hour (AID 1224868); also: nearly all actives have a fitted effect of over 50% in size; also: potency is read from the fitted curve at half-maximal effect; as to activity change, negative = cytotoxic: top concentration of the series differs between compounds
Method in brief: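 Nonlytic real-time viability readout: viable cells convert prosubstrate to NanoLuc substrate, giving luminescence proportional to live cell number. HEK293, 600 cells/well, compound added after 5 h, continuous culture at 37 C.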

[6] = qHTS RealTime-Glo MT Cell Viability Assay in HepG2 cells - 40 hour (AID 1224870); also: nearly all actives have a fitted effect of over 50% in size
Method in brief: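 HepG2 cells (600/well) mixed with RealTime-Glo MT reagent, settled 5 h at 37 C/5% CO2 before compound addition. Nonlytic NanoLuc luminescence from viable-cell prosubstrate reduction read repeatedly during 40 h treatment at 37 C.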

[7] = A CellTox Green Cytotoxicity Assay to monitor cytotoxicity in HEK293 cells - 0 hour (AID 1224869); also: nearly all actives have a fitted effect of over 50% in size
Method in brief: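 HEK293 cells, 600/well, were preincubated 5 hours and then exposed to compounds at 37 C for up to 40 hours. A cell-impermeant cyanine dye staining dead-cell DNA was read by fluorescence at 0, 8, 16, 24, 32 and 40 h time points.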

[8] = qHTS assay to identify small molecule antagonists of the estrogen related receptor (ERR) signaling pathway from Tox21 library (AID 1224848); also: nearly all actives have a fitted effect of over 50% in size
Method in brief: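 Luminescent reporter read-out (ONE-Glo) from NTP's ERR cell line after 18 h treatment at 37 C with DMSO-dissolved Tox21 compounds; cells pre-plated 6 h beforehand at 2,000 per well.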

[9] = qHTS assay to identify small molecule agonists of the estrogen related receptor (ERR) signaling pathway from Tox21 library (AID 1224849; calls by dose curve; also: nearly all actives have a fitted effect of over 15% in size); conditions: ERR reporter cell line, ONE-Glo luciferase, 18 h; at 92.4 µM (top of the series) unless noted
Method in brief: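 ERR reporter cells (NTP line) pre-incubated 6 hours at 37 C, then exposed to compounds for 18 hours at 37 C. ONE-Glo luciferase luminescence was read after 30 minutes at room temperature.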

| Structure (SMILES) | Potency [1] | outcome [2] | Potency [3] | Potency [4] | Potency [5] | Potency [6] | Potency [7] | Potency [8] | activity change, positive = activation [9] | activity change, negative = cytotoxicity [1] | activity change, negative = cytotoxicity [4] | activity change, negative = cytotoxic [5] | cytotoxicity [7] | activity change, negative = cytotoxic [6] |
| --- | --- | --- | --- | --- | --- | --- | --- | --- | --- | --- | --- | --- | --- | --- |
| CC(C(=O)O)c1ccc(CC2CCCC2=O)cc1 (stereo unspecified) | inactive | inactive | inactive | inactive | inactive | inactive | – | – | – | – | – | – | – | – |
| c1ccc([C@H]2CN3CCSC3=N2)cc1 | inactive | inactive | inactive | inactive | inactive | inactive | inactive | – | – | – | – | – | – | – |
| NC(=O)c1cn(Cc2c(F)cccc2F)nn1 | inactive | inactive | inactive | inactive | inactive | inactive | inactive | – | – | – | – | – | – | – |
| CCCCCSCCCCC | inactive | inactive | inactive | inactive | – | inactive | inactive | inactive | 6.38% | – | – | – | – | – |
| c1cnc(N2CCN(Cc3ccc4c(c3)OCO4)CC2)nc1 | inactive | inactive | inactive | inactive | inactive | – | inactive | – | – | – | – | – | – | – |
| CCCCC(CC)COC(=O)c1ccccc1O (stereo unspecified) | inactive | inactive | inactive | inactive | inactive | inactive | inactive | – | 5.6% [at 42.5 µM] | – | – | – | – | – |
| CCCN(CCC)CCc1cccc2c1CC(=O)N2 | inactive | inactive | inactive | inactive | inactive | inactive | inactive | – | – | – | – | – | – | – |
| CC(C)CCCC(C)N (stereo unspecified) | inactive | inactive | inactive | inactive | – | inactive | inactive | inactive | – | – | – | – | – | – |
| O=[N+]([O-])c1ccc(F)cc1F | inactive | inactive | inactive | inactive | inactive | inactive | inactive | – | 3.35% | – | – | – | – | – |
| Nc1ccc(S(=O)(=O)Nc2ccnn2-c2ccccc2)cc1 | – | inactive | inactive | – | – | – | – | – | – | -2.16% [at 15.8 µM] | 1% [at 15.8 µM] | 5.86% [at 15.8 µM] | 1.17% [at 15.8 µM] | 0.768% [at 15.8 µM] |
| CC(C)(CC(=O)O)C(=O)O | inactive | inactive | inactive | inactive | inactive | inactive | inactive | – | 3.63% | – | – | – | – | – |
| CCOC(=O)Nc1ccc(NCc2ccc(F)cc2)nc1N | inactive | inactive | inactive | inactive | inactive | inactive | inactive | – | -17.8% [at 42.5 µM] | – | – | – | – | – |
| CCN1CCC[C@H]1CNC(=O)c1c(O)c(Cl)cc(Cl)c1OC | inactive | inactive | inactive | inactive | inactive | inactive | inactive | – | – | – | – | – | – | – |
| c1ccc(CC2=NCCN2)cc1 | inactive | inactive | inactive | inactive | – | inactive | inactive | – | -1.01% [at 42.5 µM] | – | – | – | – | – |
| CC/C=C\CC/C=C/CO | inactive | inactive | inactive | inactive | inactive | – | inactive | – | 5.28% | – | – | – | – | – |
| CC(C)NCC(O)c1ccc(NS(C)(=O)=O)cc1 (stereo unspecified) | inactive | inactive | inactive | inactive | inactive | inactive | inactive | – | – | – | – | – | – | – |
| O=C1NC(=O)[C@@]2(CCOc3ccc(F)cc32)N1 | inactive | inactive | inactive | inactive | inactive | inactive | inactive | – | – | – | – | – | – | – |
| COc1ccc(CCN(C)CCCC(C#N)(c2cc(OC)c(OC)c(OC)c2)C(C)C)cc1OC (stereo unspecified) | inactive | inactive | inactive | inactive | 21.3 µM (active) | inactive | inactive | – | – | – | – | – | – | – |
| CC1=CC(C)C(C=O)CC1 (stereo unspecified) | inactive | inactive | inactive | inactive | inactive | inactive | inactive | – | 0.053% | – | – | – | – | – |
| COc1ccccc1OCC(O)CN1CCN(CC(=O)Nc2c(C)cccc2C)CC1 (stereo unspecified) | inactive | inactive | inactive | inactive | inactive | – | inactive | – | – | – | – | – | – | – |
| CO[Si](CCCOCC1CO1)(OC)OC (stereo unspecified) | inactive | inactive | inactive | inactive | inactive | – | inactive | – | – | – | – | – | – | – |
| O=C(O)c1ccccc1OP(=O)(O)O | inactive | inactive | inactive | inactive | – | inactive | inactive | inactive | – | – | – | – | – | – |
